Measured values as given in PubChem BioAssay (NCATS).
Results filed as inconclusive are left out. Active and inactive are the calls of the source. Unless noted, calls come from the whole dose curve; as a rule, active = well fitted curve in the direction sought with a large enough effect; inconclusive = small, poorly fitted or top-dose-only effect, or another doubt; inactive = no such curve, though single readings can be large; an effect the other way counts as inactive or inconclusive.

Legend:
[1] = AP1 Signaling Pathway (AID 357; active = well fitted curve in either direction with a large enough effect, not every such curve was filed as active;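 note: ME-180 reporter cells stimulated with EGF at its EC50 level; % is set by controls: 0 for no effect and ±100 for the full control effect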); details: ME-180 AP-1-bla reporter, EGF-induced, beta-lactamase ratio, 5 h; at 7.69 µM (top of the series) unless noted
Procedure, shortened: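 AP-1-bla ME-180 cells, Opti-MEM + 0.5% dialyzed FBS, plated overnight 37 °C. Cpd titration + EC50 EGF, 5 h 37 °C. CCF4 2.5 h RT; ex 405, em 460/530 ratio → %activity, AC50.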

[2] = biological target: Cytochrome P450 1A2 (Homo sapiens) (UniProt P05177); assay: p450-cyp1a2 (AID 410; calls by dose curve;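 note: -100% = full effect of reference inhibitor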)
Procedure, shortened: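 Human CYP1A2 (20nM) demethylated Luciferin-ME at its Km (100uM) in 100mM KPO4. After 10 min compound preincubation, NADPH regeneration ran the reaction 60 min at room temperature. Luciferin was read by luminescence, normalized to 57 uM furafylline.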

[3] = NFAT Signaling Pathway (AID 444; active = well fitted curve in either direction with a large enough effect, not every such curve was filed as active;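 note: carbachol stimulus at about its EC50 of 1 µM final; % is set by controls: 0 for no effect and ±100 for the full control effect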); details: Jurkat NFAT-bla M1, carbachol, beta-lactamase ratio, 5 h; at 7.69 µM (top of the series) unless noted
Procedure, shortened: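 Jurkat cells carrying an NFAT-driven β-lactamase reporter and co-transfected muscarinic M1 receptor were treated with compound plus carbachol (1 uM final, an EC50 level) for 5 h at 37 °C. CCF4 loading followed for 1 h at RT; 460/530 nm ratio gave %activity.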

[4] = Stat Signaling Pathway (AID 446; active = well fitted curve in either direction with a large enough effect, not every such curve was filed as active;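 note: ME-180 cervical cancer cells given 40 pM IL-6 alongside compound; SIE-controlled beta-lactamase reporter measured as 460/530 nm FRET emission ratio; % is set by controls: 0 for no effect and ±100 for the full control effect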); details: ME-180 (cervical carcinoma) SIE beta-lactamase reporter, IL-6 stimulated, 5 h; at 7.69 µM (top of the series) unless noted
Procedure, shortened: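 IL-6/STAT signaling read in ME-180 cells via an SIE beta-lactamase reporter. Stimulus was 40 pM IL-6 (its AC50) for 5 hrs, so both activation and inhibition register.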

[5] = biological target: Mitogen-activated protein kinase 10 (Mus musculus) (UniProt Q61831); assay: JNK3 AlphaScreen Assay (AID 530; active = well fitted curve in either direction with a large enough effect, not every such curve was filed as active;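 note: kinase came from lysate of stimulated human HepG2 cells; signal reports phosphorylation of biotinylated GST-cJun 1-79 at Ser73 with 10 µM ATP; % is set by controls: 0 for no effect and ±100 for the full control effect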)
Procedure, shortened: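 JNK3 came from HepG2 lysates pre-activated with IL-1beta and TNF-alpha and phosphorylated biotinylated GST-cJun (1-79) at 10 uM ATP, pH 7.6, room temperature. Compounds were titrated. AlphaScreen signal used anti-phospho-cJun (Ser73) antibody.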

[6] = biological target: 3',5'-cyclic-AMP phosphodiesterase 4B (Homo sapiens) (UniProt Q07343); assay: qHTS Assay for Inhibitors of PDE-IV (AID 607; active = well fitted activation curve with a large enough effect in the main read-out, with a control signal flat, not every such curve was filed as active; note: % of control where 0% means no effect)
Procedure, shortened: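 Live HEK293 cells with a modified cyclic nucleotide-gated (CNG) channel report intracellular cAMP via membrane-potential dye fluorescence (ex 535/em 590 nm). Endogenous PDE-IV was targeted. Compounds were tested at up to 22.9 uM final; RO 20-1724 100 uM served as control.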

[7] = biological target: Cytochrome P450 3A4 (Homo sapiens) (UniProt P08684); assay: qHTS Assay for Activators of Cytochrome P450 3A4 (AID 885); note: nearly all actives have a fitted effect of over 65% in size
Procedure, shortened: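 Quantitative HTS format: compounds preincubated with 20nM human CYP3A4 and Luciferin-PPXE substrate at KM, reaction started by NADPH regeneration, stopped after 60 min, luciferase luminescence read 20 min later.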

[8] = biological target: ATP-dependent 6-phosphofructokinase (Trypanosoma brucei brucei) (UniProt O15648); assay: qHTS Assay to Find Inhibitors of T. brucei phosphofructokinase: hit validation (AID 492961)
Procedure, shortened: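 Reaction: 0.1 M triethanolamine pH 8.0, 5 mM MgCl2, F6P 0.5 mM, ATP 0.1 mM, PFK 1.25 nM, 45 min RT. Read-out: ADP-Glo luminescence. Analysis: concentration-response fits, classed by r2 and efficacy.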

[9] = biological target: Luciferin 4-monooxygenase (Photinus pyralis) (UniProt P08659); assay: Biochemical firefly luciferase enzyme assay for NPC (AID 624030);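 note: purified P. pyralis luciferase at 10 nM with luciferin and ATP substrate; 0% = DMSO and -100% = full luciferase inhibition by PTC124 control; nearly all actives have a fitted effect of over 70% in size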
Procedure, shortened: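 Counter-screen for direct inhibition of the luciferase enzyme by approved-drug library compounds, run at 10 nM enzyme in 50 mM Tris acetate (final). Luminescence was read within 5 min of enzyme-buffer addition and normalized to PTC124 versus DMSO (0%).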

[10] = S16 Schwann cell PMP22 intronic element firefly luciferase assay (AID 624032);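 note: plate controls were DMSO for no effect and PTC124 positive control mean for full effect; nearly all actives have a fitted effect of over 30% in size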
Procedure, shortened: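 Rat S16 Schwann cells stably carrying a PMP22 intronic element-driven Fluc reporter were seeded overnight, then exposed to compounds for 24 h at 37 °C. Luminescence was normalized to PTC124 (positive control) and DMSO (0% activity).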

[11] = S16 Schwann cell PMP22 intronic element beta-lactamase assay (AID 624044; calls by dose curve;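 note: 0% = DMSO and -100% = potassium clavulanate positive control; nearly all actives have a fitted effect of over 15% in size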)
Procedure, shortened: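 Rat S16 Schwann cells with beta-Lac driven by a PMP22 intronic element, compound-treated 24 h at 37 °C. LiveBLAzer FRET B/G read: 460 nm normalized to potassium clavulanate vs DMSO; 535 nm FRET as viability; concentration-effect curves classified.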

[12] = qHTS profiling for inhibitors of Plasmodium falciparum proliferation (AID 504749); note: nearly all actives have a fitted effect of over 60% in size; note: potency is the fitted concentration of half-maximal effect;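 for activity, negative = inhibition: 0% = DMSO vehicle and full inhibition = artemisinin control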; details: P. falciparum in erythrocytes, SYBR Green DNA, 72 h, at 28.7 µM (top of the series)
Procedure, shortened: (§1)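 P. falciparum-infected erythrocytes (0.3% parasitemia, 2.5% hematocrit final) were exposed to compounds for 72 h at 37 C in 5% CO2, then lysed with SYBR Green buffer overnight at room temperature; parasite DNA fluorescence was normalized to artemisinin and DMSO controls.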

[13] = system: 3D7; assay: as above; details: P. falciparum in erythrocytes, SYBR Green DNA, 72 h; series mostly up to 28.7 µM
Procedure, shortened: as §1

[14] = system: 7G8; assay: as above; details: P. falciparum in erythrocytes, SYBR Green DNA, 72 h; series mostly up to 28.7 µM
Procedure, shortened: as §1

[15] = system: AA1029; assay: as above; details: P. falciparum in erythrocytes, SYBR Green DNA, 72 h; series mostly up to 28.7 µM
Procedure, shortened: as §1

[16] = system: AS120; assay: as above; details: P. falciparum in erythrocytes, SYBR Green DNA, 72 h; series mostly up to 28.7 µM
Procedure, shortened: as §1

[17] = system: ATS189; assay: as above; details: P. falciparum in erythrocytes, SYBR Green DNA, 72 h; series mostly up to 28.7 µM
Procedure, shortened: as §1

[18] = system: ATS95; assay: as above; details: P. falciparum in erythrocytes, SYBR Green DNA, 72 h; series mostly up to 28.7 µM
Procedure, shortened: as §1

[19] = system: C2A; assay: as above; details: P. falciparum in erythrocytes, SYBR Green DNA, 72 h; series mostly up to 28.7 µM
Procedure, shortened: as §1

[20] = system: CP185; assay: as above; details: P. falciparum in erythrocytes, SYBR Green DNA, 72 h; series mostly up to 28.7 µM
Procedure, shortened: as §1

[21] = system: CP191; assay: as above; details: P. falciparum in erythrocytes, SYBR Green DNA, 72 h; series mostly up to 28.7 µM
Procedure, shortened: as §1

[22] = system: CP192; assay: as above; details: P. falciparum in erythrocytes, SYBR Green DNA, 72 h; series mostly up to 28.7 µM
Procedure, shortened: as §1

[23] = system: CP194; assay: as above; details: P. falciparum in erythrocytes, SYBR Green DNA, 72 h; series mostly up to 28.7 µM
Procedure, shortened: as §1

[24] = system: CP201; assay: as above; details: P. falciparum in erythrocytes, SYBR Green DNA, 72 h; series mostly up to 28.7 µM
Procedure, shortened: as §1

[25] = system: CP203; assay: as above; details: P. falciparum in erythrocytes, SYBR Green DNA, 72 h; series mostly up to 28.7 µM
Procedure, shortened: as §1

[26] = system: CP211; assay: as above; details: P. falciparum in erythrocytes, SYBR Green DNA, 72 h; series mostly up to 28.7 µM
Procedure, shortened: as §1

[27] = system: CP215; assay: as above; details: P. falciparum in erythrocytes, SYBR Green DNA, 72 h; series mostly up to 28.7 µM
Procedure, shortened: as §1

[28] = system: CP217; assay: as above; details: P. falciparum in erythrocytes, SYBR Green DNA, 72 h; series mostly up to 28.7 µM
Procedure, shortened: as §1

[29] = system: CP238; assay: as above; details: P. falciparum in erythrocytes, SYBR Green DNA, 72 h; series mostly up to 28.7 µM
Procedure, shortened: as §1

[30] = system: CP247; assay: as above; details: P. falciparum in erythrocytes, SYBR Green DNA, 72 h; series mostly up to 28.7 µM
Procedure, shortened: as §1

[31] = system: CP250; assay: as above; details: P. falciparum in erythrocytes, SYBR Green DNA, 72 h; series mostly up to 28.7 µM
Procedure, shortened: as §1

Cytochrome P450 3A4 (Homo sapiens), sequence (P08684 whole entry, looked up): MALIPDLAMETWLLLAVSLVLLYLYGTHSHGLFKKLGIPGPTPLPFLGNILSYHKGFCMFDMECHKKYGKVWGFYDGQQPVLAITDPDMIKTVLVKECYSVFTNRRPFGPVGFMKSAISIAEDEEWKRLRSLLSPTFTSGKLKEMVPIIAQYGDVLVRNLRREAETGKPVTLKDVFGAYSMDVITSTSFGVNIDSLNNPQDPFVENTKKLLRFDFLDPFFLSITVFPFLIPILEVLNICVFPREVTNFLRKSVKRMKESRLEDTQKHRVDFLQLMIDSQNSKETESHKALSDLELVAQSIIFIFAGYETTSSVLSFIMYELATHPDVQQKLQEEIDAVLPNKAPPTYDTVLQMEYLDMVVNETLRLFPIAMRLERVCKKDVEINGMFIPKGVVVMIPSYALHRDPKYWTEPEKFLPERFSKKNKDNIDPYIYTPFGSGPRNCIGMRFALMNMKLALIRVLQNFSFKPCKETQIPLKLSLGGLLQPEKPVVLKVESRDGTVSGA
ATP-dependent 6-phosphofructokinase (Trypanosoma brucei brucei), sequence (O15648 whole entry, looked up): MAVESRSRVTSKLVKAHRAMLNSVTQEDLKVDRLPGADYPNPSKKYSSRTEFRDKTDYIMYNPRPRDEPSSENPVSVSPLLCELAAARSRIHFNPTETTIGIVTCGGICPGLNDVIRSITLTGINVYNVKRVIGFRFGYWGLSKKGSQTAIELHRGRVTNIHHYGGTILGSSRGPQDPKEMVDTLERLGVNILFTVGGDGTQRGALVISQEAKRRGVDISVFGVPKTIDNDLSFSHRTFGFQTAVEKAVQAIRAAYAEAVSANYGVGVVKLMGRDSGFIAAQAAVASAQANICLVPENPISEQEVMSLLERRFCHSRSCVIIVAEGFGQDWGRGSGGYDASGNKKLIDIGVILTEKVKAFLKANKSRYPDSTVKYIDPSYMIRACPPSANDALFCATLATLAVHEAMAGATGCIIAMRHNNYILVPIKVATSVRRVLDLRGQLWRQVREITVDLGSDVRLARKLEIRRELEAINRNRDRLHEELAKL
Luciferin 4-monooxygenase (Photinus pyralis), sequence (P08659 whole entry, looked up): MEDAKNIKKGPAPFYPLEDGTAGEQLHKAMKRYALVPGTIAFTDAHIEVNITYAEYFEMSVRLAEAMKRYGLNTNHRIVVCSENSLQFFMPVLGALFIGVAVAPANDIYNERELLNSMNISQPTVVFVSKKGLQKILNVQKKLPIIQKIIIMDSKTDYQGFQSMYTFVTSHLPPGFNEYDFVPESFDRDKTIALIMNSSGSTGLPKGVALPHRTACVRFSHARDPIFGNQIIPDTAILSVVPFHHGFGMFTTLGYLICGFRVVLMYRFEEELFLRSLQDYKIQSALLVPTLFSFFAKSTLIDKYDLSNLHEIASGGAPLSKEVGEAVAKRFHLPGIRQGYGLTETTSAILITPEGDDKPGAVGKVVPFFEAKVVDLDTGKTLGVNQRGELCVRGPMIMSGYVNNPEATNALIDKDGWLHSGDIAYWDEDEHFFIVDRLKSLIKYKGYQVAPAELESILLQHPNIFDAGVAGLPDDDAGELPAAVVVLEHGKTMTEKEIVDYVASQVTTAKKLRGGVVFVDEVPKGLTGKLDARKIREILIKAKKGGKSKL
Cytochrome P450 1A2 (Homo sapiens), sequence (P05177 whole entry, looked up): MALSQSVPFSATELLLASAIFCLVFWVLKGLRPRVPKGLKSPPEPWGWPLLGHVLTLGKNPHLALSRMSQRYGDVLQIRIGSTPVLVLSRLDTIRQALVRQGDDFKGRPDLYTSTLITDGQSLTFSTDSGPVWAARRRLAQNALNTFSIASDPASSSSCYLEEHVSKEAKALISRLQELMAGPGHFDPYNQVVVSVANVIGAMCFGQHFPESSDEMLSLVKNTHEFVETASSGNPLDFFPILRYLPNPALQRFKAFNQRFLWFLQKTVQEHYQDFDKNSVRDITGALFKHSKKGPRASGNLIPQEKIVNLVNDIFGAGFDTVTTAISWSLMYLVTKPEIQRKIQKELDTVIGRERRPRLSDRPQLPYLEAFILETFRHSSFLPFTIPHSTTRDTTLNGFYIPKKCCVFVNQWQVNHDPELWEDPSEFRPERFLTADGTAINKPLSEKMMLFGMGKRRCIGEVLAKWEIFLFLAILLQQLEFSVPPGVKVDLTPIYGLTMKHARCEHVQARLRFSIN
3',5'-cyclic-AMP phosphodiesterase 4B (Homo sapiens), sequence (Q07343 whole entry, looked up): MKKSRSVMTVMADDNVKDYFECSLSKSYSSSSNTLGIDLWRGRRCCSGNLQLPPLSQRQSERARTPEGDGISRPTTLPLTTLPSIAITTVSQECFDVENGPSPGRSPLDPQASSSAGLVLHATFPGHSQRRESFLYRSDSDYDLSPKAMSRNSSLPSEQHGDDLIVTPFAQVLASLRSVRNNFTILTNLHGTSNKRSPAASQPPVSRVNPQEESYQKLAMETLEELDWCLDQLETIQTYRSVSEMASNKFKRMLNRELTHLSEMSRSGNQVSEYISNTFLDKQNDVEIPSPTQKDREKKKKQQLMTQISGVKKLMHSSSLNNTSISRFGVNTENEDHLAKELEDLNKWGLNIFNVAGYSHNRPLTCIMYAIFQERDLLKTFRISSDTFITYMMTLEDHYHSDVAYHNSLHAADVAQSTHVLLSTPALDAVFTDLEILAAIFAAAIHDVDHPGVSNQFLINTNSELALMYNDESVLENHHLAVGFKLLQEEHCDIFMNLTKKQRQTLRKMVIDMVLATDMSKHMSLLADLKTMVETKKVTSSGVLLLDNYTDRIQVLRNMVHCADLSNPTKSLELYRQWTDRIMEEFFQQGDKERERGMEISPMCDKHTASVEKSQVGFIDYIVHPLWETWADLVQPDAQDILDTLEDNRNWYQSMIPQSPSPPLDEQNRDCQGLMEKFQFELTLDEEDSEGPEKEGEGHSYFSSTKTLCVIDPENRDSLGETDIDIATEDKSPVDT

C[C@@H]1C[C@H]2[C@H]3C[C@@H](F)C4=CC(=O)C=C[C@]4(C)[C@@]3(Cl)[C@@H](O)C[C@@]2(C)[C@@H]1C(=O)COC(=O)C(C)(C)C
inactive: activity change, negative = inhibition [1] -11.4% [at 17.2 µM] | Potency [2] | activity change, negative = inhibition [3] -26.1% [at 17.2 µM] | activity, negative = inhibition [4] -9.29% [at 17.2 µM] | Potency [5] | Potency [6] | Potency [7] | outcome [8] | outcome [9] | Potency [10] | outcome [11] | activity, negative = inhibition ([12]; parasite line A) 0.272% | activity, negative = inhibition ([12]; parasite line B) -10.2% | Potency [15] | Potency [16] | Potency [17] | Potency [18] | Potency [19] | Potency [20] | Potency [21] | Potency [22] | Potency [23] | Potency [24] | Potency [25] | Potency [26] | Potency [27] | Potency [28] | Potency [29] | Potency [30] | Potency [31]
active: Potency [13] 12.6 µM | Potency [14] 4.47 µM
